# In article PMC4336329 (PLoS ONE, 2015):
# The whole screen tested about 310,000 compounds, of which about 2,200 (0.71%) showed an effect of 50% or more. The effect is printed as a negative number. This excerpt belongs to a sample that is enriched for strong results.
# Target: human ether-à-go-go-related gene (hERG) potassium channel (human, UniProt Q12809)
# Assay: primary screen, population patch clamp on CHO cells stably expressing hERG; higher = less effect of the substance
# Sequence of human ether-à-go-go-related gene (hERG) potassium channel (Q12809 whole entry, looked up): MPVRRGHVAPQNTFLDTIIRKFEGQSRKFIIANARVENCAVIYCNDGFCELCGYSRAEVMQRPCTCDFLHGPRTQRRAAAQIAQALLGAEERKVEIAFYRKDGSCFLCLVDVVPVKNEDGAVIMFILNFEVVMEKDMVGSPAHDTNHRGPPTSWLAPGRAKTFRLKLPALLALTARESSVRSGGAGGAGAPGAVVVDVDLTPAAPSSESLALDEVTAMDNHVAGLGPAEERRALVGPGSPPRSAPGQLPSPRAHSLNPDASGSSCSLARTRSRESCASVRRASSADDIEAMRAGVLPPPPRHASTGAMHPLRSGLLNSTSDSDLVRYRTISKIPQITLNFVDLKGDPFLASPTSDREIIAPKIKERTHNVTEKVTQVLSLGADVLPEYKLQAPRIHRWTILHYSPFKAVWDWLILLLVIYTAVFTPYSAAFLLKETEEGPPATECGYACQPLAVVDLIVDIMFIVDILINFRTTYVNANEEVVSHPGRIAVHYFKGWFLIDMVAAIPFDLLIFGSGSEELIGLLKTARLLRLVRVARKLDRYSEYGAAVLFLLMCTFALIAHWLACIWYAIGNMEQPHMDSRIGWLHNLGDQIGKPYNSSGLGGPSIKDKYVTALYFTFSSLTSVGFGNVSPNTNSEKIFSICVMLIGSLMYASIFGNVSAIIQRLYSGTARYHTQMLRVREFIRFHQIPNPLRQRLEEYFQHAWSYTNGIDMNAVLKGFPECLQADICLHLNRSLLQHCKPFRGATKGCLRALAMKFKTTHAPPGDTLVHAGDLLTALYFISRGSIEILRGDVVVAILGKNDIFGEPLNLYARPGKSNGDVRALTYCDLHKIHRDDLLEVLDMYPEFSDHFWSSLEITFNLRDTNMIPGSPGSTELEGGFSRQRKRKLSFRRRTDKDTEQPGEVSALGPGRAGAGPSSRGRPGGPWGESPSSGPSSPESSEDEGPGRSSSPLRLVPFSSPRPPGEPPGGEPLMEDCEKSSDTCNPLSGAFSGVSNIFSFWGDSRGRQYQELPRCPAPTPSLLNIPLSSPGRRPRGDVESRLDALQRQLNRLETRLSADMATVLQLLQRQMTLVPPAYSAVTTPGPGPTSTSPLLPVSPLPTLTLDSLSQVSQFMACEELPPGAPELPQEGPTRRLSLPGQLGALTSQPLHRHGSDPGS
row,SMILES,"hERG current change (%, negative = inhibition) at 1uM"
1,CC1(C(=O)N2CCN(c3ccccc3)CC2)CC1(Cl)Cl (centres unmarked),10.3%
2,CCOc1nc(-c2ccccc2)ccc1-c1noc(-c2cccnc2)n1,7.07%
3,Cc1ccc(OCC(=O)Nc2cc(-c3nn4c(C)nnc4s3)ccc2C)cc1,-2.75%
4,COc1cc2c(C(=O)N3CCCc4ccccc43)cn(C)c(=O)c2cc1OC,7.48%
5,CCOc1ccc(C(=O)N2CCCCCC2)cc1,9.17%
6,COC(=O)C1=CNC=C(C(=O)OC)C1c1cccc(OC)c1,9.02%
7,CCn1c(=O)c(C(=O)CN(C)Cc2cccc(OC)c2OC)c(N)n(Cc2ccccc2)c1=O,-18.3%
8,CCOC(=O)C1(Cc2cccc(OC)c2)CCN(Cc2cccnc2)CC1,11.5%
9,COC(=O)c1ccccc1NC(=O)CN1CCC(C)CC1,-0.0967%
10,Cc1ccc(NC(=O)CN(C)C(=O)Cn2c(=O)oc3ccccc32)cc1,7.84%
11,CCOC(=O)c1ccc(NC(=O)[C@@H](NC(N)=O)C(C)C)cc1,-0.13%
12,CCN(CC)S(=O)(=O)c1ccc(C)c(NC(=O)CNCc2ccccc2OC)c1.O=C(O)C(=O)O,20.9%
13,CC(C)C(=O)Nc1cccc(NC(=O)c2cccnc2)c1,-1.01%
14,COc1ccc(C(=O)NC2CC2)cc1OC1CCN(C/C=C/c2ccccc2)CC1,-84.3%
15,Cc1cccc(NC(=O)CCN2CCN(C)CC2)c1.Cl,14.1%
16,CCCCN(C)Cc1c(C)[nH]c2c(ccc3ccccc32)c1=O,-56.1%
17,COc1ccc(C(=O)CN2CCN(S(=O)(=O)c3cccc([N+](=O)[O-])c3)CC2)cc1OC,3.44%
18,O=C(Cc1ccc(F)cc1)N1CCN(c2ccc([N+](=O)[O-])cc2)CC1,-45.8%
19,O=C(c1ccco1)N1CCN(C(=O)C2CCN(S(=O)(=O)c3cccs3)CC2)CC1,-26.1%
20,COc1cc2c(cc1OC)CN(c1nc(CN3CCOCC3)nc3sc4c(c13)CCC(C)C4)CC2 (centres unmarked),5.29%
21,COc1ccc(OCC(=O)Nc2c(C(=O)N(CCN(C)C)Cc3ccco3)oc3ccccc23)cc1,-82.2%
22,Cl.NCCCCC(=O)O,11.5%
23,COc1ccc2c(c1)[nH]c1c(=O)n(CCN3CCCC3)cnc12,-17.4%

row,SMILES,"hERG current change (%, negative = inhibition) at 1uM"
1,COC(=O)C1C(=O)C2=C(CC1C)NC(C)=C(C(=O)OCc1ccc(OC)cc1)C2c1ccc(C)o1 (centres unmarked),0.03%
2,COc1cccc(CN2CCCN(S(=O)(=O)c3ccc(Br)cc3)CC2)c1,-22.3%
3,Cc1cc(OCC(=O)Nc2ccc3oc(-c4ccncc4)nc3c2)ccc1Cl,9.6%
4,CC1CCN(CCCCOc2ccc(Br)cc2)CC1,-30.4%
5,Cl.NS(=O)(=O)c1ccc(CCNCc2cc(Cl)ccc2OCc2ccccc2)cc1,-59.3%
6,Cc1ccc(CN2CCCC(C(=O)c3ccc4c(c3)OCO4)C2)cc1C (centres unmarked),-27.1%
7,CCCCNCC(=O)Nc1ccc(NC(=O)CNCCCC)cc1,16.2%
8,COCCCN1C(=O)C(=O)/C(=C(/O)c2ccc(S(=O)(=O)N3CCCCC3)cc2)C1c1cccc(OC)c1 (centres unmarked),2.22%
9,Cc1nc2ccc([N+](=O)[O-])cc2c(=O)n1Cc1ccc(Cl)cc1,10.5%
10,c1ccc2c(c1)nc(NCc1ccc3c(c1)OCO3)n2CCN1CCOCC1,-40.7%
11,Nc1c(C(=O)c2ccc(Cl)cc2)oc2ccccc12,18%
12,CCOC(=O)C1(Cc2ccccc2)CCN(Cc2cccc3c2OCO3)CC1,1.36%
13,Cc1ccc(C(=O)N/C(=C\c2cn(S(=O)(=O)N(C)C)c3ccccc23)C(=O)N2CCCC2)cc1,16%
14,COC(=O)C(C)Sc1nc2c(c(=O)[nH]c(=O)n2C)n1CCCc1ccccc1 (centres unmarked),-70.1%
15,CCOC(=O)C1CCN(S(=O)(=O)c2ccc3[nH]c(=O)oc3c2)CC1,3.58%
16,Cc1cc(OCCCN2CCN(Cc3ccccc3)CC2)ccc1[N+](=O)[O-].O=C(O)C(=O)O,-52.5%
17,CC(C)Cn1c(N2CCN(C(=O)/C=C/c3ccccc3)CC2)nc2ccccc21,-32.9%
18,COc1ccc(CC(=O)Nc2c(C(=O)N3CCN(c4ccccc4OC)CC3)oc3ccccc23)cc1OC,9.46%
19,O=C(CSc1nnc(CNC(=O)c2ccccc2)o1)NCc1ccc2c(c1)OCO2,4.4%
20,CCCCCn1c(SCCN2CCOCC2)nc2c1c(=O)[nH]c(=O)n2C,-40.7%
21,CCCCNC(=O)COC(=O)c1cc(C)oc1C,8.11%
22,Cc1ccc(-c2csc(N(CCCN(C)C)C(=O)c3ccco3)n2)cc1.Cl,-36.6%
23,O=C(NC(CC(=O)N1CCN(c2ccccc2O)CC1)c1ccccc1)c1ccccc1Cl (centres unmarked),-15.6%

row,SMILES,"hERG current change (%, negative = inhibition) at 1uM"
1,COc1cccc(C2c3[nH]c4ccccc4c3C[C@H]3C(=O)N(C)CC(=O)N23)c1 (some centres unmarked),-1.14%
2,O=C(Nc1ccnn1C1CCN(Cc2ccc(CO)o2)CC1)c1ccccc1Cl,6.94%
3,CSC(=NC#N)N1CCN(c2ccc([N+](=O)[O-])cc2)CC1,-80.9%
4,COc1ccc2[nH]c(CN3CCC(CO)(CCOc4ccccc4)CC3)c(C)c2c1,9.37%
5,CCN(CC(=O)NCc1cccnc1)S(=O)(=O)c1ccc(OC)cc1,0.0713%
6,COc1ccc(/C=C/c2cc(-c3ccc(C)cc3)o[n+]2C)cc1.F[B-](F)(F)F,-76.5%
7,CCSc1nnc(-c2ccc(OC)cc2)o1,3.96%
8,C=CCn1c(SCC(=O)Nc2ccc3c(c2)CCC3)nnc1-c1cccs1,-83.5%
9,CN1CC(C(=O)c2ccc(Cl)cc2)C(c2ccccc2)C1 (centres unmarked),6.78%
10,Cc1ccc(/C=C/C(=O)N2CCCN(C(=O)/C=C/c3ccc(C)cc3)CC2)cc1,-53.5%
11,CCc1ccc(-c2nc(CN3CCC(C(=O)NCc4ccccc4OC)CC3)c(C)o2)cc1,-13.1%
12,CC(NC(=O)c1ccc2c(c1)OCCO2)c1ccc(S(N)(=O)=O)cc1 (centres unmarked),-3.42%
13,O=C(CN1CCN(c2ccc(F)cc2)CC1)Nc1ccc2c(c1)OCCO2,14.1%
14,CCc1ccc(N2C(=O)NC(=O)C(CCc3ccncc3)(CCc3ccncc3)C2=O)cc1,-41.1%
15,CCCCN(CC)CCCNC(=O)c1cn(CC)c2ccc(S(=O)(=O)N3CCc4ccccc4C3)cc2c1=O,-71.9%
16,CC(C)NC(=O)C1CCN(C2CCN(C(=O)Cc3ccc4c(c3)OCO4)CC2)CC1,4.98%
17,Cc1cc(C)n2nc(SCc3ccc(C#N)cc3)nc2n1,6.64%
18,CCn1nc(C)cc1C(=O)Sc1cccc(Cl)c1,10.9%
19,O=C(NCc1cccnc1)/C(=C/c1ccc(Cl)cc1)NC(=O)c1ccccc1,-60.8%
20,CCN(CC(=O)Nc1ccc(OC(F)F)cc1)C1CCCCC1,-61.6%
21,CSc1ncc(Cl)c(C(=O)[O-])n1.[NH3+]CCc1ccccc1,0.119%
22,CN1CCN(NC(=O)CN(C)S(=O)(=O)c2cc(Cl)ccc2Cl)CC1,6.96%
23,Cc1ccc(N2CC(C(=O)Oc3cccc(N4C(=O)CCC4=O)c3)CC2=O)cc1 (centres unmarked),-8.29%

row,SMILES,"hERG current change (%, negative = inhibition) at 1uM"
1,Cl.c1ccc(Nc2c3c(nc4ccccc24)CCC3)cc1,-33.1%
2,COc1cccc(CN2CCN(C(=O)COc3ccc4ccccc4c3)CC2)c1,10.5%
3,O=c1c(=Nc2ccccc2O)c(=O)c2ccccc12,17.3%
4,O=C1C2CCCN2C(=O)N1CCN1CCN(c2ccccc2)CC1 (centres unmarked),-10.6%
5,O=C1NC(=O)C(CCc2ccncc2)(CCc2ccncc2)C(=O)N1Cc1ccc(F)cc1,-78.2%
6,CCOc1ccc(C(=O)c2cnc3ccccc3c2N2CCN(CC)CC2)cc1,-43.9%
7,Cc1ccc(OCC(O)CN2CCc3ccccc3C2)c(C)c1.Cl (centres unmarked),-42.6%
8,CC(C)CCCN1C(Nc2ccccc2)=NC[C@@H]1C,-0.21%
9,CCN(Cc1ccc(O)cc1)CC1CCCN(CCc2cccc(F)c2)C1 (centres unmarked),-8.8%
10,COc1ccc(CC2(CO)CCN(Cc3cccnc3)CC2)cc1,1.4%
11,O=C(NCCc1ccccc1)/C(=C\c1ccc([N+](=O)[O-])cc1)NC(=O)c1ccco1,-59%
12,O=C(Nc1ccc(N2CCN(C(=O)c3ccco3)CC2)cc1)c1cc(Br)ccc1Cl,8.3%
13,O=C(Nc1cccc(NC(=O)c2ccccc2Cl)c1)c1ccc(F)cc1,7.98%
14,CCOC(=O)c1ccc2c(c1)n(CC)c(/C=C/Nc1ccccc1)[n+]2CC.[I-],-86.7%
15,Cc1ccc(C(=O)c2c3ccc([N+](=O)[O-])cc3[n+]([O-])n2CCC[NH3+])cc1.O=C([O-])C(F)(F)F,-14.7%
16,OCC1(CCc2ccccc2)CCN(Cc2cc(F)ccc2-n2cccn2)CC1,-85.3%
17,Cc1nn(CC(=O)Nc2ccc(N3CCOCC3)cc2)c(C)c1Cl,19.7%
18,O=C(CCC(=O)N1CCOc2ccc(Cl)cc21)NCCCN1CCN(Cc2ccccc2)CC1,-63.7%
19,O=C(COC(=O)C1(c2ccc(F)cc2)CCCC1)Nc1ncc(C(F)(F)F)cc1Cl,2.97%
20,CCOC(=O)CSc1nc2ccccc2c(=O)n1CC1COc2ccccc2O1 (centres unmarked),6.59%
21,CCOC(=O)N1CCN(CC(=O)Nc2ccc(C)cc2)CC1,6.17%
22,Cn1c(SCc2ccc3c(c2)OCO3)nnc1-c1ccccc1,10.4%
23,Nc1nc(CN2CCCCCC2)nc(Nc2ccccc2)n1,-31.9%
